This is an account of results in publication PMC12136788.

B1: chr14:95709946:95710881:-|three_prime_utr|ENSG00000100721|control|control|control (ssRNA)
RNA: GGGAGUUCUACAGUCCGACGAUCUCUGGGAGGAAUGGACAGACAGAGGAUGAGCUCUACCCAGGGCCUGCAGGACCUGCCUGUAGCCCACUCUGCUCGCCUUAGCACUACCACUCCUGCCAAGGAGGAUUCCAUUUGGCAGAGCAACAGAGGAUUGAGCAUCA
B2: chr5:138873012:138874556:-|CDS|ENSG00000146006|control|control|control (ssRNA)
RNA: GGGAGUUCUACAGUCCGACGAUCUUUAUUAUUUUUAUAGUGUUCAUCUCCAGGAAGUGCUGCCCUCCCACUUUAAGAAGAAUUAGGCAGUGCUCAAUGGUUCAGAACCACAGGCAGCUCCGAUCCCAAACACGACUCCAUAUGCAACAGAGGAUUGAGCAUCA
B3: chr5:72207278:72207408:+|3pUTR|ENSG00000131711|msi1_unk|total|mutant (ssRNA)
RNA: GGGAGUUCUACAGUCCGACGAUCAGAGAACAAUGACCUCAUUUUAUUUUCUAUGUCCGUUAUUUAUUUCAAAAUUAACAUUUCCGUUGAUUUUUGUCUGAUAAGUCUAUGUUUUGCACUGCUAACUAUGAUGAGGGUUUAAAACAACAGAGGAUUGAGCAUCA
B4: chr1:93866283:93869944:-|three_prime_utr|ENSG00000067334|control|control|control (ssRNA)
RNA: GGGAGUUCUACAGUCCGACGAUCUUUAUUUACUUAUUAAAGACGUUUGGAAAACUAACACCAUCAUCUAAAUUAAUUUACCAUAGACUGGCCCUGUUCAUACAGGAAUUUGUAUUUGGAAAAAGUUGAUUUGAGAAUCGAUUACAACAGAGGAUUGAGCAUCA
B5: chr16:30603633:30603734:-|3pUTR|ENSG00000156853|unk|total|mutant (ssRNA)
RNA: GGGAGUUCUACAGUCCGACGAUCGUUAAGUACCACAUUCUCCUCUAAACCUUGCCUACGACAUGUUUAAUACUUCAUCUACACCGCAGCCCUUCAGAUAAUCACAACCACUUUGCCCCCAAGUUUUCAGGUUAAGCCGCAUGACAACAGAGGAUUGAGCAUCA
B6: chr2:32224452:32224765:-|three_prime_utr|ENSG00000091106|control|control|control (ssRNA)
RNA: GGGAGUUCUACAGUCCGACGAUCUCGUGUGAGCAGUGAUGGAUGGCUUGCCUUCAUGGGUGUAUUUGAGAAUCUUAAGCAAUUAGUGUUUUUUGACUUUAGUACUAAAGAAUUUCUACCUGAUCCAGCAUUAGUCAGAAAACUCAACAGAGGAUUGAGCAUCA
B7: ENSG00000198589:be:win_6851|CDS|ENSG00000198589|bound_else_gene|NA|bound_elsewhere_windowed (ssRNA)
RNA: GGGAGUUCUACAGUCCGACGAUCAAGUUCCAAAGUUUCACUAUGGUACUCAUUACUCAACUGCAAGUUUUGUUCUUGCAUGGCUGCUAAGAAUAGAACCCUUUACAACUUAUUUCCUAAAUUUGCAAGGAGGCAAAUUUGAUCCAACAGAGGAUUGAGCAUCA
B8: chr9:15474029:15474130:-|CDS|ENSG00000164985|unk|FALSE|unique (ssRNA)
RNA: GGGAGUUCUACAGUCCGACGAUCAAGAAAAGAGCCGGAUAAAAAAGAGGGGAAGAAAGAAGUUGAAUCAAAAAGGAAAAAUUUAGCUAAAACAGGGGUUACUUCAACCUCCGAUUCUGAAGAAGAAGGAGAUGAUCAAGAAGGCAACAGAGGAUUGAGCAUCA
B9: chr12:57516587:57516808:-|three_prime_utr|ENSG00000175197|control|control|control (ssRNA)
RNA: GGGAGUUCUACAGUCCGACGAUCCCCCCACUUGGGCCACACUACCCACCUUUCCCAGAAGUGGCUACUGACUACCCUCUCACUAGUGCCAAUGAUGUGACCCUCAAUCCCACAUACGCAGGGGGAAGGCUUGGAGUAGACAAACAACAGAGGAUUGAGCAUCA
B10: chr5:141515350:141515460:-|3pUTR|ENSG00000131504|msi1_unk|total|mutant (ssRNA)
RNA: GGGAGUUCUACAGUCCGACGAUCCUCAGCUUUCCAUCCCCAGCCCGGAAGAAAGAAUGGCACUCUUGGGCUUGGCCCAGAAUCCGAGUUAUCCGAGCAAGAGAGAGCUCCGGAAGCAUGAGGGCAACUACCGUGAGGCCUUAUCAACAGAGGAUUGAGCAUCA
B11: chr8:42175261:42175472:-|3pUTR|ENSG00000104368|msi1|total|mutant (ssRNA)
RNA: GGGAGUUCUACAGUCCGACGAUCGUAUUCCUUUUGUGUACAGUGUGUAAAGUGUAAAUCCUUUUUCUUUAUAAACUUCCGAGCCGCAUGAGAGAAUUGUAUCAUUUGAACAACCCGGCUUCAGCAUAUUUACCGCAAUCCAUGCAACAGAGGAUUGAGCAUCA
B12: chr8:6757792:6757893:+|3pUTR|ENSG00000155189|msi1|FALSE|unique (ssRNA)
RNA: GGGAGUUCUACAGUCCGACGAUCAUUUAUUACAACUUGACAGCUCCAAGCUCUUAUUACUAAAGUAUUUAGUAUCUUGCAGCUAGUUAAUAUUUCAUCUUUUGCUUAUUUCUACAAGUCAGUGAAAUAAAUUGUAUUUAGGAACAACAGAGGAUUGAGCAUCA
B13: chr8:103332422:103332528:+|3pUTR|ENSG00000164930|msi1|FALSE|unique (ssRNA)
RNA: GGGAGUUCUACAGUCCGACGAUCUUUUUUAACAUUUAGAAUAUUACAUUUUGUAUUAUACAGUACCUUUCUCAGACAUUUUGUAGAAUUCAUUUCGGCAGCUCACUAGGAUUUUGCUGAACAUUAAAAAGUGUGAUAGCGAUACAACAGAGGAUUGAGCAUCA
B14: chr5:138184526:138184629:+|CDS|ENSG00000112984|unk|FALSE|unique (ssRNA)
RNA: GGGAGUUCUACAGUCCGACGAUCGUGCAUGCCCCACCUAUGCAACUGGGAUUCCCAUCCCUGCACUCGUUCAUCAAGGAACAUAGUCUUCAGGUAUCCCCCAGCUUAGAGAAAGGGGCUAAGGCAGACACAGGCCUUGAUGAUCAACAGAGGAUUGAGCAUCA
B15: chr5:141515350:141515460:-|3pUTR|ENSG00000131504|msi1_unk|FALSE|overlapping (ssRNA)
RNA: B10 RNA with C44U, C45A, C83U, C84A, C92U, C93A, C109U, C110A, C130U, C131A
B16: chr5:132696315:132696416:-|3pUTR|ENSG00000131437|msi1|FALSE|unique (ssRNA)
RNA: GGGAGUUCUACAGUCCGACGAUCGUUGUACUACUACUCUUCAAUUGUACUGUGCAGGGAAGUUGGGGGAACAGUUCAUACUAUAGAGAGUUACAGUUUAGAUGUAUGUGUAAAUCGAUUAGCUAUUUAUCCAACUACUGUAUACAACAGAGGAUUGAGCAUCA
B17: chr7:80742675:80742739:-|3pUTR|ENSG00000075223|msi1_unk|FALSE|overlapping (ssRNA)
RNA: GGGAGUUCUACAGUCCGACGAUCGUAGCUUGACAAUUCAGUGACUUAAUAUCUAUUCCAUUUGUAUUGUACAUAAAAUUUUCUAGAAAUACACUUUUUUCCAAAGUGUAAGUUUGUGAAUAGAUUUUAGCAUGAUGAAACUGUCAACAGAGGAUUGAGCAUCA
B18: chr4:65323451:65323552:-|3pUTR|ENSG00000145242|msi1|total|mutant (ssRNA)
RNA: GGGAGUUCUACAGUCCGACGAUCAUCAAGAAAAAGUACAAUACAGGGUGUAUAUUUAUUUUUUGUGUUAUAAAGUUUACUUUCCGUUGCUCUUCCCGAGAUUAUCCGGUAAUAAAUGUGUAUAUACUGUAUAAUUUGCAAUAUCAACAGAGGAUUGAGCAUCA
B19: chr8:103332422:103332528:+|3pUTR|ENSG00000164930|msi1|total|mutant (ssRNA)
RNA: B13 RNA with U36C, A37C, U83C, A84C, U106C, A107C, U136C, A137C
B20: chr8:42175261:42175472:-|3pUTR|ENSG00000104368|msi1|FALSE|unique (ssRNA)
RNA: B11 RNA with C78U, C79A, C83U, C84A, C114U, C115A, C132U, C133A
B21: chr5:132696315:132696416:-|3pUTR|ENSG00000131437|msi1|total|mutant (ssRNA)
RNA: B16 RNA with U83C, A84C, U98C, A99C, U119C, A120C
B22: chr11:70485313:70487720:-|CDS|ENSG00000162105|control|control|control (ssRNA)
RNA: GGGAGUUCUACAGUCCGACGAUCUGGGGCGACGUCACAGAGAUCAAAAGCCCGAUUCUCUCAGGCCCAAAGGCAAACGUUAUUAGUGAAUUGAACUCUAUCCUACAGCAAAUGAACCGAGAGAAAUUGGCAAAGCCGGGGGAACAACAGAGGAUUGAGCAUCA

Positions count from the first letter of the chain named. Over roughly 5,800 sequences, “enrichment r” has its median near 0.54; the highest 2% begin near 16. Shown is part of a subset that was picked to be rich in the highest values.

Sequence of MSI1 full-length (Q61474 whole entry): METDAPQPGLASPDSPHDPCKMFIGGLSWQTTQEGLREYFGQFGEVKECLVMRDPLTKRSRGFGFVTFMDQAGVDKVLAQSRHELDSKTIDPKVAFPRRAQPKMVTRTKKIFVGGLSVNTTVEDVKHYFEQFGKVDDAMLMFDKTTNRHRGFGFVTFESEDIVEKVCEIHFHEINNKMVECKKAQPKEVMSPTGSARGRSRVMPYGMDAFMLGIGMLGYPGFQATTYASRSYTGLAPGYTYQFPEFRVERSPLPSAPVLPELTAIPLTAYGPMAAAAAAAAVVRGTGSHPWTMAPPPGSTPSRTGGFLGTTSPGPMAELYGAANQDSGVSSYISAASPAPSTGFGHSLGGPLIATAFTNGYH

This assay has as its target MSI1 full-length (mouse, UniProt Q61474 1-362). Put plainly: nsRBNS (natural sequence RNA bind-n-seq); RBNS binding buffer (assumed for nsRBNS): 25 mM Tris pH 7.5, 150 mM KCl, 3 mM MgCl2, 0.01% Triton X-100, 500 ug/ml BSA, 20 U/ml SUPERase-In, 4 C; UNK is unkempt and MSI1 is Musashi-1; names of the RNAs are library labels; protein concentration not given here; high values mean tight binding.
Molecule B1 returned a binding signal of 0.347 enrichment R.

As for B2, the binding signal amounted to 1.88 enrichment R.

B3 returned a binding signal of 0.411 enrichment R.

As to B4, the binding signal was 0.451 enrichment R.

For B5, the binding signal was determined as 1.38 enrichment R.

On to B6, for which the binding signal stood at 3.3 enrichment R.

As to B7, the binding signal is 0.297 enrichment R.

As to B8, the binding signal was determined as 0.83 enrichment R.

B9: the binding signal came to 0.549 enrichment R.

Regarding B10, the binding signal was determined as 0.337 enrichment R.

In turn, B11 displayed a binding signal of 0.424 enrichment R.

With B12, the binding signal was 1.46 enrichment R.

In turn, B13 yielded a binding signal of 51.5 enrichment R.

B14 yielded a binding signal of 0.612 enrichment R.

On to B15, for which the binding signal worked out at 28.2 enrichment R.

The molecule B16 came in with a binding signal of 19.9 enrichment R.

The molecule B17 returned a binding signal of 6.36 enrichment R.

Regarding B18, the binding signal amounted to 1.51 enrichment R.

Molecule B19 gave a binding signal of 0.818 enrichment R.

For B20, the binding signal is 33.5 enrichment R.

For the molecule B21, the binding signal stood at 0.609 enrichment R.

Consider B22, for which the binding signal was determined as 0.762 enrichment R.
